# Laboratory results as given in PubChem BioAssay (NCI).
# Several values for one entry are separate records, joined by “and”; a condition that tells them apart may be missing. Equal values may be shown once. About 83,000 compounds went through this panel and 20% of them were active in at least one assay; those are over-represented in the sample as a whole.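 Step 1: grow cells in 96-well plates. Step 2: add test compound at a single concentration. Step 3: incubate 48 h. Step 4: record percent growth.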 Activity calls are given as the source filed them. Rule for the calls: active = growth percent below 10; inactive = the rest.
# Test system: HL-60(TB) leukemia
# Test: NCI-60 one-dose screen, 48 h (100 = growth as untreated, 0 = no growth, -100 = all killed)
# Settings: 10 µM unless noted
row,SMILES,growth
1,OCCN1CCN(CC/C=C2\c3ccccc3Sc3ccc(Cl)cc32)CC1,14.2% (inactive) and 19.5% (inactive)
2,CCNC(=O)c1[nH]cc(-c2ccccc2)c1-c1cc(OC)c2c(c1OC)OCO2,94.7% (inactive)
3,O=C(/C=C\c1ccnc2ccccc12)c1ccc([N+](=O)[O-])cc1,47.1% (inactive) and 30.4% (inactive)
4,COc1ccc(-c2nc3sccn3c2/C=C/C(=O)c2ccc3c(c2)OCO3)cc1,79.6% (inactive)
5,COc1ccc(CC(C#N)c2ccc(Cl)cc2)cc1 (stereo not given),84% (inactive)
6,CCN(CC)CCC(CNc1c2ccc(Cl)cc2nc2ccc(OC)cc12)c1ccccc1 (stereo not given),28.7% (inactive)
7,COc1cc(-c2nc(-c3ccccc3)c(-c3ccccc3)[nH]2)cc(OC)c1O,-8.92% (active)
8,COc1ccc(-c2cc(/C=C3\C(=O)Nc4cc(Cl)ccc43)[nH]n2)cc1OC,53% (inactive)
9,CCCCNc1ccc(C#N)c(OCCN(CC)CC)c1,88.8% (inactive)
10,COc1cccc(-c2nn(-c3ccccc3)cc2-c2ccnc(NCCNS(=O)(=O)c3cccc(F)c3)c2)c1,5.83% (active)
11,CCn1nc(-c2ccccn2)c2cccnc2c1=S,37.4% (inactive)
12,CC(C)NC1CCC(Nc2ccnc3cc(Cl)ccc23)CC1 (stereo not given),57.9% (inactive)
13,COc1cc(-c2cc3ncccc3c3nc(N)c4cccnc4c23)cc(OC)c1OC,6.71% (active)
14,Cc1cc(Cl)ccc1Nc1nc(C(F)(F)F)ccc1C(=O)NCC(=O)N/N=C/c1c(Cl)cccc1Cl,48.7% (inactive)
15,O=C(O)CCCCSc1ncnc2nc[nH]c12,103% (inactive)
16,COc1cc(NCCCCCN)c2ncccc2c1,83.2% (inactive)
17,O=C1CCN(Cc2ccccc2)C(=S)N1,86.8% (inactive) and 113% (inactive)
18,CC(=O)C(CO)C(=O)Nc1ccccc1 (stereo not given),100% (inactive)
19,N#Cc1c(C(F)(F)F)cc(Nc2ccc3nc(NCCN4CCCC4)oc3c2)n2c1nc1ccccc12,86.6% (inactive)
20,Nc1ccccc1SC(CC(=O)c1ccccc1)c1cccc([N+](=O)[O-])c1 (stereo not given),96.8% (inactive) and 88.5% (inactive)

row,SMILES,growth
1,O=C(Nc1ccccc1S)c1ccccc1,105% (inactive)
2,N#Cc1ccc(OCc2nc(N)nc(N)c2-c2ccc(Cl)c(Cl)c2)cc1,21.7% (inactive)
3,COc1cc2c3c(n([C@@H]4CCOC4)c(=O)c2cc1OC)-c1cc2c(cc1C3=O)OCO2,26.3% (inactive)
4,O=c1oc2ccccc2cc1C1=NN=C(SCc2ccccc2)SC1,102% (inactive)
5,CN(C)CCNC(=O)c1cccc(-c2cnc3ccc(-c4ccc5c(c4)OCO5)nn23)c1,64.1% (inactive)
6,Nc1ccc(S(=O)(=O)Nc2ncccn2)cc1,105% (inactive)
7,O=C(Nc1nc2ccc(F)cc2s1)c1cc(-c2ccc(F)cc2)n2nc(-c3ccccc3)cc2n1,92.9% (inactive)
8,O=C(NO)c1ccc(Cn2c(=O)n(-c3ccccc3)c(=O)c3ccccc32)cc1,1.26% (active)
9,Cc1nc(Nc2n[nH]c3c2CN(C(=O)N[C@H](CN(C)C)c2ccccc2)C3(C)C)c2sccc2n1,-30.6% (active)
10,O=C(Cn1c(=O)ccn(CCCCCCCCOc2ccc(Br)cc2)c1=O)Nc1ccc(Oc2ccc(Cl)cc2)cc1,48.7% (inactive)
11,Cc1cc(Cl)c2c(Cl)ccc(Cl)c2n1,96.2% (inactive)
12,CCCNC(=O)Oc1ccc(/C(=C(\C)c2ccccc2)c2ccc(OCCN3CCCCC3)cc2)cc1,63.1% (inactive)
13,O=C(Cc1ccccc1[N+](=O)[O-])c1ccc2c(c1)OCO2,99.7% (inactive)
14,COc1cc(Cl)cc(-c2nn(C(=O)NCCN3CCOCC3)cc2-c2ccncc2)c1,55.7% (inactive)
15,Cn1c2c(c3ccc(Cl)cc31)-n1cccc1C2=O,64.9% (inactive)
16,CCCCCCCOc1cccc(/C=C2\N=C3SCCCN3C2=O)c1,65% (inactive)
17,O=Cc1ccccc1C(=O)O,111% (inactive)
18,O=C(c1cc(-c2ccc(Cl)cc2)nc2ccccc12)N1N=C(c2ccccc2)CC1c1cc(-c2ccccc2)nn1-c1ccccc1 (stereo not given),91.6% (inactive)
19,COC(=O)c1c2c(c(C)[n+]([O-])c1C)C(=O)C(NCc1ccc(Cl)cc1)=CC2=O,80.3% (inactive)
20,CC1=NC2=CC=CC3=NC(C(Cl)(Cl)Cl)=NC(=N1)N23,25.2% (inactive)
